Screening data: PubChem BioAssay, Pan Lab, Icahn School of Medicine at Mount Sinai
The sample as a whole holds a higher share of hits than the screen did.
ROC1-CUL1 inh: human ROC1-CUL1 E3 ligase inhibition; inhibition, % at 10 µM; in vitro K48 di-Ub FRET, acceptor:donor ratio, 45 min; actives 0.6% (n = 140,000); P62877+Q13616; in the data active = inhibition above about 25%
Target sequence (P62877 whole entry, looked up): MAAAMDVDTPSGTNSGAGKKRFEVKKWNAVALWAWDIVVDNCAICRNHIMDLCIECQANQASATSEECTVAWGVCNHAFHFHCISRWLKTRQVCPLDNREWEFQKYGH
Target sequence (Q13616 whole entry, looked up): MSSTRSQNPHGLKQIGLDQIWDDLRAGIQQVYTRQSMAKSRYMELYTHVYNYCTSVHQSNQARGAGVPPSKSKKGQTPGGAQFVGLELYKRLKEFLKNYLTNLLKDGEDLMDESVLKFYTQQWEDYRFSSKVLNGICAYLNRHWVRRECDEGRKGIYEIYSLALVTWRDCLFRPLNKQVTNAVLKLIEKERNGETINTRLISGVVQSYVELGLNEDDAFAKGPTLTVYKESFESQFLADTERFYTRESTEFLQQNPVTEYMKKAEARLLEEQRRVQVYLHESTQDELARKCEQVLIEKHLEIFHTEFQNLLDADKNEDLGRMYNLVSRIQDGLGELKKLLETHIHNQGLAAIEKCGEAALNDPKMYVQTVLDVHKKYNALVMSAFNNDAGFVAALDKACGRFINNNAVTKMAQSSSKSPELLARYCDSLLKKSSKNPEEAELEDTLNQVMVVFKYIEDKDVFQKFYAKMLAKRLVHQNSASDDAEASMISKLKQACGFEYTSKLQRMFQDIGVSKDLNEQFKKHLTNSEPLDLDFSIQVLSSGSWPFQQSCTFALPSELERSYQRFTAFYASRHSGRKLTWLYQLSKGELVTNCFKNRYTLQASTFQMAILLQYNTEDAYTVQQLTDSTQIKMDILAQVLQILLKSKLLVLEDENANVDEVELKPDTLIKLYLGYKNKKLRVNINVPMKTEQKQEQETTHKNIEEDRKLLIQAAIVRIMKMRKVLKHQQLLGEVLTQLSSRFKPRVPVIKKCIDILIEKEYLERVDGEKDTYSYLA
* = called active by the depositor.

SMILES	ROC1-CUL1 inh
Cc1ccc(N2C(=O)/C(=C/c3ccc(N4CCN(C)CC4)o3)C(=O)NC2=S)cc1	-4
O=C(CCC(F)(F)F)N1CCC(C2CCN(c3ncccn3)CC2)C1 (centres undefined)	-5
O=C(O)c1cc2oc3ccccc3c3ccccc3oc2cc1C(=O)Nc1cccc(Cl)c1	40*
O=C(/C=C/c1ccco1)c1cc(Br)ccc1O	2
COc1ccc(C(=O)NCCC2=CCCCC2)cc1C	-1
COc1ccccc1C1C2=C(N=c3s/c(=C/c4cccc(OCC(=O)O)c4)c(=O)n31)c1ccccc1CC2 (centres undefined)	30*
Cc1ccc(N2NC(=O)/C(=C/c3ccc(-c4ccc(S(=O)(=O)Nc5nccs5)cc4)o3)C2=O)cc1C	85*
CN(C)c1ccc(/C=C\c2ccccc2)cc1	4
O=C1N(Cc2cccc(Cl)c2)C[C@@H]2C[C@@H](c3cccc4cnccc34)N3CCC[C@@]123	10
NS(=O)(=O)c1ccc(-c2ccc(/C=C3\C(=O)NC(=S)N(c4cccc5ccccc45)C3=O)o2)cc1	5
O=C(O/N=C/c1ccc2c(c1)OCO2)c1cccs1	3
CCC(C)NC(=O)c1c2c(nc3ccccc13)C(=O)N(C1CCCCC1)C2 (centres undefined)	-1
CC1=C([N+](=O)[O-])CS(=O)(=O)/C1=C\c1ccco1	7
Cn1cc(CN2CCC(n3cc(-c4cc(F)cc(F)c4)nn3)CC2)cn1	-2
O=C(Nc1ccc(-c2cccc(F)c2)cc1)C1CCCN(CC2CC2)C1 (centres undefined)	1
CCOc1ccc(/C=C2\C(=O)NC(=S)N(c3cccc(C)c3C)C2=O)cc1	-1
C[C@H](CCC(=O)O)[C@H]1CCC2C3CC[C@@H]4C[C@H](OC=O)CC[C@]4(C)C3CC[C@@]21C (some centres undefined)	2
Oc1ccc(NCc2ccc(OCc3ccccc3)cc2)cc1	1
Nc1ccc2nc(SCc3ccc(Cl)c(Cl)c3)sc2c1	5
CC(C)c1cc(C(N)=O)c(NC(=O)c2ccc(COc3ccc(Br)cc3)cc2)s1	-9
Cc1ccc(C(=O)Nc2cccc(C(=O)O)c2)cc1S(=O)(=O)N1CCCC1	5
CCc1ccc(S(=O)(=O)n2nnc3ccccc32)cc1	26*
COc1ccc(-c2[nH]nc3c2C(c2cc(I)cc(I)c2O)C(C#N)C(=N)O3)cc1 (centres undefined)	28*
CC1=NOC(=O)/C1=C\c1cccs1	9
O=C(CSc1ccc(Cl)cc1)Nc1ccc(N2CCN(C(=O)c3cccs3)CC2)cc1	-4
SMILES	ROC1-CUL1 inh
O=C(O)c1ccccc1SCCSc1nc2ccccc2o1	34*
CC(C)c1ccc(/C=C/c2nc(N)[nH]c(=O)c2[N+](=O)[O-])cc1	5
N#CCSc1nc(N)c(C(=O)O)cc1C#N	3
O=C1NC(=Nc2cccc(C(F)(F)F)c2)S/C1=C\c1cc(O)c(O)c(Br)c1	30*
NC12C3C4C5C1C2C(Br)(C43)C51OCCO1 (centres undefined)	6
CCOC(=O)c1c2c(n(CC(=O)c3ccc(Br)cc3)c1C)C(=O)C(=O)c1ccccc1-2	-3
C=CCN1C(=O)/C(=C\c2cccc(OC)c2OC)C(=O)NC1=S	-6
CC(=O)Nc1c(Cl)cccc1[N+](=O)[O-]	-5
COCCN1CCCC2(CCN(Cc3cc(C)ccc3C)C2)C1=O (centres undefined)	1
CCOC(=O)C1C(=O)C=C2c3ccccc3CCC2C1c1ccccc1 (centres undefined)	-1
CSc1nc(-c2ccc(C)cc2)[nH]c(=O)c1C#N	7
CC1=NC(=O)NC(c2ccc(Cl)cc2Cl)C1C(N)=O (centres undefined)	-4
CC(=O)NS(=O)(=O)c1ccc(-c2ccc(/C=C3/C(=O)NN(c4cccc(C)c4)C3=O)o2)cc1	8
CN1CCN(C2Cc3ccccc3S(=O)c3ccc(Cl)cc32)CC1 (centres undefined)	-3
Cc1n[nH]c(C)c1CCCCCCOc1ccccc1	-2
COc1cccc(/C=C2/C(=O)NC(=O)N(c3cc(C)cc(C)c3)C2=O)c1O	12
O=C1NC(=Nc2ccc(F)cc2)S/C1=C\c1ccc(OCc2cccc(C(=O)O)c2)cc1	14
O=C(O)CCC(=O)Nc1ccc(-c2cn3ccsc3n2)cc1	-1
CC1(Nc2ccccc2)C(=O)c2ccccc2C1=O	2
Cc1ccc(S(=O)(=O)N2CCOC(Cc3ccc(F)cc3)C2)s1 (centres undefined)	7
N#CCSc1nc(C23CC4CC(CC(C4)C2)C3)cc(C(F)(F)F)c1C#N	9
COC(=O)c1ccc([C@@H]2Nc3c(OC)ccc(C)c3[C@@H]3C=CC[C@@H]32)cc1	4
O=C(O)C(Cc1ccccc1)N1C(=O)/C(=C/c2ccc(Cl)cc2)SC1=S (centres undefined)	79*
COc1ccc2c(=O)c(=O)c2c1	72*
c1ccc(Oc2cc(-n3cncn3)nc(-c3ccccc3)n2)cc1	-4
SMILES	ROC1-CUL1 inh
CCCN1C(=O)/C(=C\c2cccn2-c2cccc(C(F)(F)F)c2)C(=O)N(c2ccccc2)C1=S	5
C(=C\c1nc2ncccc2[nH]1)/c1ccccc1	-3
COc1ccc(S(=O)(=O)NCC(=O)Nc2ccc(Oc3ccccc3)cc2)cc1	7
Cc1cc(O)ccc1NS(=O)(=O)c1ccccc1	9
Cc1ncc2c(c1-c1noc(-c3ccc(N)nc3)n1)CCN(CC1CCCC1)C2	2
CCCSc1nnc(NC(=O)COc2ccc(OC)cc2)s1	-2
COc1cc(CNC2CCN(c3ccc(C(=O)NC(C)c4ccccc4)cc3)CC2)cc(OC)c1 (centres undefined)	2
NC(=O)CSc1n[nH]c(=O)[nH]c1=O	2
C=CCN1C(=O)C(C#N)=C(C)/C(=C\c2ccc(-c3ccc(Cl)c(C(=O)OC(C)C)c3)o2)C1=O	2
CCOc1cccc(CNc2ccc(O)cc2)c1OCc1ccccc1	97*
O=C(O)/C=C/c1cc(Br)ccc1OCc1ccccc1F	-6
COc1ccc(CC(=O)Nc2cc(Cl)ccc2C)cc1	-8
O=C(/C=C/c1cccs1)c1ccc2c(c1)OCCO2	1
CN(C)c1ccc(/C=C2/OC(=S)NC2=S)cc1	26*
CCOC(=O)c1cccc(-c2ccc(C(c3c(C)[nH][nH]c3=O)c3c(C)[nH][nH]c3=O)o2)c1	39*
O=C(NCCOc1ccccc1)c1cn(CC2CCCO2)nn1 (centres undefined)	-5
CCOC(=O)NC(Nc1ccc(S(=O)(=O)Nc2ncccn2)cc1)(C(F)(F)F)C(F)(F)F	1
COc1ccc(/C=N/Nc2nc3c(s2)CCCC3)cc1	55*
CCOc1ccc(N2C(=O)C(C=Nc3cc(N)cc(C(=O)O)c3)C(=O)NC2=S)cc1 (centres undefined)	90*
CCOc1cc(C2C(C(=O)c3cc4ccccc4o3)C(=O)C(=O)N2c2nnc(SCc3ccccc3Cl)s2)ccc1O (centres undefined)	33*
COc1ccc(C(=O)Nc2ccccc2C(N)=O)cc1S(=O)(=O)N1CCCC1	1
